From PubChem BioAssay (NCATS) come the findings set out here.

Test [1] is described as follows: Cytometry Cell-Based qHTS for Inhibitors of the mTORC1 Signaling Pathway in MEF cells (AID 2668).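 Note: Tsc2-/- p53-/- mouse embryonic fibroblasts stably re-expressing wild-type Tsc2; percent cells positive for phospho-rpS6 Ser235/236 relative to propidium iodide stain; series mostly up to about 38 µM.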 The gist of the method:
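WT MEFs (Tsc2-/-, p53-/- stably re-expressing WT Tsc2) in DMEM + 10% FBS received compounds 24 hrs after plating, for 24 hrs at 37 degree Celsius. Fixed cells stained with Alexa-488 anti-phospho-rpS6 Ser235/236 and propidium iodide; laser-scanning cytometry read-out.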
(Quantitative high-throughput screening tests each substance at several concentrations.)

Test [2] has as its target Ubiquitin carboxyl-terminal hydrolase 2 (Homo sapiens) (UniProt O75604). The test is described as follows: qHTS Validation Assay for Inhibitors of Ubiquitin-specific Protease USP2a Using CHOP2 as the Reporter (AID 463106). The gist of the method:
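Fluorescence read-out at Ex 485nm/Em 531nm after 60min RT, following addition of 25nM Ub-CHOP2 plus 25nM reporter substrate to USP2 core (10nM) pretreated 30min with compound. Data normalized to NEM full inhibition; concentration-response curves fitted.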

For test [3], the target named is DNA polymerase III PolC-type (Bacillus subtilis (strain 168)) (UniProt P13267). Description: qHTS Validation Assay for the Inhibitors of DNA Replication in Gram-Positive Bacteria (AID 485295). Note: potency is the fitted concentration of half-maximal effect. In outline: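 Reconstituted B. subtilis holoenzyme (Pol III, beta clamp, SSB, primase) was preincubated with compound at room temperature, then given single-stranded circular M13Gori plus dNTPs and NTPs. EDTA-containing PicoGreen stopped the reaction, and dsDNA product was read by fluorescence.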
DNA polymerase III PolC-type (Bacillus subtilis (strain 168)), sequence (P13267 whole entry, looked up): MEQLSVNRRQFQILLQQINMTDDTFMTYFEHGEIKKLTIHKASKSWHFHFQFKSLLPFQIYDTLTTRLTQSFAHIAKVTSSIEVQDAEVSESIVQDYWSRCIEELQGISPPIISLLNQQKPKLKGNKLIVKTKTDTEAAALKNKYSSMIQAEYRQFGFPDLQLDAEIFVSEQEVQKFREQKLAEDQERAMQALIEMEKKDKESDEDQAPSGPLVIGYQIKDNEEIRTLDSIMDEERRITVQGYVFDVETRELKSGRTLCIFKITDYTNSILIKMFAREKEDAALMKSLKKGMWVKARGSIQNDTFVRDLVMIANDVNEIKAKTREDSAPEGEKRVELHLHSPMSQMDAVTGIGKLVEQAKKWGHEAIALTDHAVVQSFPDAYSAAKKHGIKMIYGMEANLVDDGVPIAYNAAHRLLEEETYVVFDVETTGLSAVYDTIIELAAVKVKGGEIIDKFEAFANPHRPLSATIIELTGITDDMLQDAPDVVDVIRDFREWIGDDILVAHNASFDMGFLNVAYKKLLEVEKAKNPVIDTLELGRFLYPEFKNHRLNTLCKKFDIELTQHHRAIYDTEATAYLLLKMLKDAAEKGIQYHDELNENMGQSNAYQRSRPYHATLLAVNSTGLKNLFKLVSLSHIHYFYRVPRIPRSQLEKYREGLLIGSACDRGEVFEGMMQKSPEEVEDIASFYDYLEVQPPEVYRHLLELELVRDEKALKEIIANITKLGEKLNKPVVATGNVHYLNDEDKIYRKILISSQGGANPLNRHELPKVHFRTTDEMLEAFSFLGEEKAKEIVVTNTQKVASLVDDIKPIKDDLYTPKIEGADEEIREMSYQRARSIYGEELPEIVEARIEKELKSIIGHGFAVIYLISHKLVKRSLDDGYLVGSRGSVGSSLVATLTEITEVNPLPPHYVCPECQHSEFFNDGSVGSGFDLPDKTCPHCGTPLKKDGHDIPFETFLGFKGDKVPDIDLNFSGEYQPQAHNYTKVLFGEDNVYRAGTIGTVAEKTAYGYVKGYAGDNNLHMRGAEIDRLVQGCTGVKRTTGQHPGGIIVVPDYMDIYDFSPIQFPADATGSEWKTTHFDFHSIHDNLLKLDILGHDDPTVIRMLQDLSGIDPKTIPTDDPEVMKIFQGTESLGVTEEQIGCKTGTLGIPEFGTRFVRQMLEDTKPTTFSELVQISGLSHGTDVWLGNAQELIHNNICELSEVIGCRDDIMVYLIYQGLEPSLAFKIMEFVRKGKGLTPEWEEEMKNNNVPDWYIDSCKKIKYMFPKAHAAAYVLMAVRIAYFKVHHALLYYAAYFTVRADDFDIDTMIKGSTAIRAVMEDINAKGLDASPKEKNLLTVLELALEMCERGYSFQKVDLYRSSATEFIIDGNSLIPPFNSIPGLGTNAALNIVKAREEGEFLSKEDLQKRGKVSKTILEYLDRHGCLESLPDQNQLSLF

For test [4], the target named is Tumor susceptibility gene 101 protein (Homo sapiens) (UniProt Q99816). Description: qHTS Validation Assay for Iinhibitors of HIV-1 Budding by Blocking the Interaction of PTAP/TSG101 (AID 485342; calls by dose curve). In outline: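 Tsg101 binding domain (10 uM final) in pH 7.5 HEPES/NaCl/Tween 20/EDTA/TCEP buffer was mixed with pin-transferred compounds, then FITC-labeled PTAP peptide (50 nM final) was added; after 20 min at r.t., fluorescence polarization was read.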
Tumor susceptibility gene 101 protein (Homo sapiens), sequence (Q99816 whole entry, looked up, the tested form may be a part): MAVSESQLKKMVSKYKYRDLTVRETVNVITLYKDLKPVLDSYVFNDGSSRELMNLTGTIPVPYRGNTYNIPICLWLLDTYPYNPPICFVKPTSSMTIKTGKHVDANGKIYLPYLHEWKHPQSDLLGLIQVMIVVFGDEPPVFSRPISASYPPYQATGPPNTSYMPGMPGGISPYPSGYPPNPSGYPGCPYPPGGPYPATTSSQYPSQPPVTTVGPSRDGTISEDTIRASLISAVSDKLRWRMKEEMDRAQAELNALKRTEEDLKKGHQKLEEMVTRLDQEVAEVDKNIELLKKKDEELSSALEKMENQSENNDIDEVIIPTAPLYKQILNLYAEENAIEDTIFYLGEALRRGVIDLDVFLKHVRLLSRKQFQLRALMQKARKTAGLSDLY

Test [5] is described as follows: qHTS Validation Assay to Find Inhibitors of Chronic Active B-Cell Receptor Signaling (AID 485345; active = well fitted curve in the direction sought with a large enough effect in the main read-out, with a control signal flat, not every such curve was filed as active). The gist of the method:
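TMD8 ABC-DLBCL cells stably carrying doxycycline-inducible IkappaBalpha–green luciferase fusion plus unfused red luciferase; compounds 46 uM to 3 nM, 4 h at 37C with doxycycline. Corrected green/red luminescence ratio normalized to 10 uM MG-132 and basal cell wells; curves fitted.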

Test [6] deals with Beta-2 adrenergic receptor (Homo sapiens) (UniProt P07550). The test is described as follows: qHTS validation assay of beta-arrestin-biased ligands of beta2-adrenergic receptor (AID 485366). The gist of the method:
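Agonist activity is measured as luciferase luminescence downstream of beta-arrestin recruitment to recombinant beta2-AR in Tango cells. Exposure lasts 18 hr at 37 degrees C, and curves are categorized by r2, response size and activity.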

A short description of test [7]: Validation screen for small molecules that induce DNA re-replication in MCF 10A normal breast cells (AID 463097). Note: nearly all actives have a fitted effect of over 60% in size. Note: potency is the fitted concentration of half-maximal effect. In outline:
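Readout: Hoechst nuclear fluorescence intensity, 405 ex / 500-530 em, by scanning plate imager; re-replication scored as increase in nuclei with elevated DNA content. Cells exposed to compound 48 hr, 37 C, 5% CO2 beforehand.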

Test [8] addresses ATP-dependent 6-phosphofructokinase (Trypanosoma brucei brucei) (UniProt O15648). The test is described as follows: qHTS Validation Assay to Find Inhibitors of T. brucei phosphofructokinase (AID 485368). Note: potency is the fitted concentration of half-maximal effect. In outline:
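Inhibition derived from concentration-response curves of luminescence, ranked by r2, response size and curve class; the underlying reaction used 1.25 nM PFK, 0.1 mM ATP and 0.5 mM F6P, 45 min, room temperature.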

Test [9] can be described thus: Quantitative high throughput screen for delayed death inhibitors of the malarial parasite plastid, 96 hour incubation (AID 488745). Note: nearly all actives have a fitted effect of over 70% in size. Note: potency is the fitted concentration of half-maximal effect. In outline:
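Luciferase-expressing P. falciparum, infected RBCs 2% Hct/0.1% parasitemia (final); 96 h cpd exposure, 37 C, 5% CO2; RPMI 1640 + 0.5% Albumax, bicarbonate, gentamycin. Readout: luminescence loss = growth inhibition.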

Test [10] in a line: Quantitative high throughput screen for delayed death inhibitors of the malarial parasite plastid, 48 hour incubation (AID 488752). Note: nearly all actives have a fitted effect of over 65% in size. Note: potency is the fitted concentration of half-maximal effect. In outline: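 Luciferase-expressing P. falciparum in RBCs, 2% Hct, 0.1% parasitemia final; RPMI 1640 + 0.5% Albumax; 48 h, 37 C, 5% CO2; luminescence readout, signal drop = growth inhibition.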

Inconclusive results are not listed. The source made the active and inactive calls. Unless noted, calls come from the whole dose curve; as a rule, active = well fitted curve in the direction sought with a large enough effect; inconclusive = small, poorly fitted or top-dose-only effect, or another doubt; inactive = no such curve, though single readings can be large; an effect the other way counts as inactive or inconclusive.

Ubiquitin carboxyl-terminal hydrolase 2 (Homo sapiens), sequence (O75604 whole entry, looked up): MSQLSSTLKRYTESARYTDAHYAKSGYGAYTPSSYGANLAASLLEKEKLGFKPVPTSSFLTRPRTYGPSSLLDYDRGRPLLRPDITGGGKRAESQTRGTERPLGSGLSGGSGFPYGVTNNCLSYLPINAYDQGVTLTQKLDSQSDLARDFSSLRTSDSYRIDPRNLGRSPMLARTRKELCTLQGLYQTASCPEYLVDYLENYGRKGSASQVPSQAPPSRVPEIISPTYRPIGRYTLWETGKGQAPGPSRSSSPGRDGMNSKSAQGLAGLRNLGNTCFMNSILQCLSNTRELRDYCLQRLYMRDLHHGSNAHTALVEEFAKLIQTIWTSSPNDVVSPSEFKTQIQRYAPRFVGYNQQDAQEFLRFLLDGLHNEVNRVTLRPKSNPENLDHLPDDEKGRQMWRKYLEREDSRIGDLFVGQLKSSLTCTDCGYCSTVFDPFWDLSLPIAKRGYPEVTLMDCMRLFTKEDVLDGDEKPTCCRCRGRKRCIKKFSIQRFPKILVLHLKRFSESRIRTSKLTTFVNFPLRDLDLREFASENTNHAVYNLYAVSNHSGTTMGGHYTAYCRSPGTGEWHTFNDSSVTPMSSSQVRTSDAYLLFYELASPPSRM
ATP-dependent 6-phosphofructokinase (Trypanosoma brucei brucei), sequence (O15648 whole entry, looked up): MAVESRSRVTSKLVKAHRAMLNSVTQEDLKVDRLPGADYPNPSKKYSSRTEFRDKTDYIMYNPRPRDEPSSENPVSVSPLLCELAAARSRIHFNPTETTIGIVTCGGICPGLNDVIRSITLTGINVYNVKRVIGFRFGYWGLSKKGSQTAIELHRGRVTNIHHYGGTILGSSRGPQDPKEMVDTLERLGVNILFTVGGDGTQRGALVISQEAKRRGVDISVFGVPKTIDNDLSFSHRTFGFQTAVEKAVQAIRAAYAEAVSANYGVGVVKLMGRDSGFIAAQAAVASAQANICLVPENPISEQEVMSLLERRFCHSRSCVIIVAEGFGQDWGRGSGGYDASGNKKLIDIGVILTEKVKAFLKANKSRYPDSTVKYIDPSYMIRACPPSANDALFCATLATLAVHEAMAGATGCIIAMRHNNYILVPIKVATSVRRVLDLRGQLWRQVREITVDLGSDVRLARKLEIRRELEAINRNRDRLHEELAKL
Beta-2 adrenergic receptor (Homo sapiens), sequence (P07550 whole entry, looked up): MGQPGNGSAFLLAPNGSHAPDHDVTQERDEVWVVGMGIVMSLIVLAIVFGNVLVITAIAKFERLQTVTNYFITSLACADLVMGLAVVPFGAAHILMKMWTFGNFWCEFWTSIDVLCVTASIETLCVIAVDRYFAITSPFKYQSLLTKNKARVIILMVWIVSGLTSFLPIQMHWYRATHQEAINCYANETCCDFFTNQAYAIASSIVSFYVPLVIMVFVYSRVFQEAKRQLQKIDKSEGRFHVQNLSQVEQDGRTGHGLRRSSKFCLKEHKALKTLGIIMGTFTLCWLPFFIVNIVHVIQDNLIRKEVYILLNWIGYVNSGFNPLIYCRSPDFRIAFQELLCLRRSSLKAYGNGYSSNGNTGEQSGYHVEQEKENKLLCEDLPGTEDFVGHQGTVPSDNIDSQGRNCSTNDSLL

As to `CC(N)C(=O)OC(C)(C)Cc1ccc(Cl)cc1` (stereo not drawn), the Potency entry in test [1], in [2] and in test [3] was “inactive” in each case. Moreover, the outcome in test [4], in test [5] and in [6] was inactive.
`CN=c1nc(-c2ccccc2)n(-c2ccccc2)s1`: the Potency entry in test [1], in [2] and in test [9] was “inactive” throughout. Besides, the Potency was 11.2 µM (active) in test [7], 26.7 µM (active) in test [3] and 10.7 µM (active) in test [8]. Moreover, the result in test [5] and in test [6] was inactive.
Take `O=c1[nH]c2cc(C(F)(F)F)ccc2n1-c1cc(C(F)(F)F)ccc1O`: the Potency result in test [1], in [7], in test [2], in test [3] and in test [8] was “inactive” in each case. For the same molecule, the outcome in test [4] and in test [6] was inactive.
Regarding `NO`, the Potency entry in test [1], in test [7], in test [2], in test [3] and in [10] was “inactive” in each case. For the same molecule, the result in test [5] and in test [6] was inactive.
In the case of `O=C(O)c1cc(=O)c2ccccc2[nH]1`, the Potency entry in [1], in test [7], in [2], in [3] and in test [9] was “inactive” throughout. Besides, the call in [5] and in test [6] was inactive.
`C=CC(C)=C[C@@]1(C)SC(=O)C(C)=C1O`: the Potency result in [1], in [2] and in [3] was “inactive” in each case. Further, the result in test [4], in test [5] and in test [6] was inactive.
As to `Cn1c(=O)c2[nH]c(-c3ccccc3)nc2n(C)c1=O`, the Potency result in test [1], in [7], in [2], in test [3], in test [8] and in test [9] was “inactive” each time. For the same molecule, the Potency result in [10] was “inactive”. In [6], the molecule was called inactive.
With `CC(C)NC[C@@H](O)c1ccc(O)c(O)c1`, the Potency entry in [1], in test [2] and in test [3] was “inactive” in each case. Besides, the outcome in test [4] and in test [5] was inactive.
In the case of `O=C(O)CC1CC(c2ccccc2)=NO1` (stereo not drawn), the Potency entry in test [1], in test [2] and in test [3] was “inactive” each time. The molecule was classed as inactive in test [4], in test [5] and in test [6].
For `Cc1cc(NC(=O)Nc2ccc3c(ccn3C)c2)sn1`, the Potency entry in [1], in test [7], in test [2], in test [3] and in test [9] was “inactive” each time. For the same molecule, the result in test [4] and in test [6] was inactive.
As to `Fc1ccc(C(OCCCc2cnc[nH]2)c2ccc(F)cc2)cc1`, the Potency result in [1], in [7], in test [2] and in [3] was “inactive” each time. Moreover, the call in test [4] and in [6] was inactive. Besides, the Potency was 2.62 µM (active) in test [9] and 6.57 µM (active) in test [10].
As to `COc1cc2c(CCNC(C)=O)c[nH]c2cc1Cl`, the Potency entry in test [1], in test [7], in test [2], in test [3], in test [9] and in [10] was “inactive” in each case. Also, the molecule was called inactive in [5] and in test [6].
Take `O=P(O)(O)C(Cl)(Cl)P(=O)(O)O`: the Potency result in test [1], in test [2] and in test [3] was “inactive” throughout. Further, the result in [4], in [5] and in test [6] was inactive.
As for `CC(C)(C=O)Cc1cc(C(C)(C)C)c(O)c(C(C)(C)C)c1`, the Potency result in [1], in test [7], in test [2], in test [3], in test [8] and in test [9] was “inactive” in each case. Besides, the Potency result in [10] was “inactive”. The call in test [4] and in test [6] was inactive.
With `CN1[C@@H](CC(=O)c2ccccc2)CCC[C@H]1C[C@H](O)c1ccccc1`, the Potency entry in test [1], in test [7], in test [2], in test [3], in test [9] and in [10] was “inactive” throughout. The result in [5] and in test [6] was inactive.
On to `CN(C)CCC(c1ccc(Cl)cc1)c1ccccn1` (stereo not drawn), for which the Potency entry in [1], in [7], in test [2], in test [3], in test [9] and in [10] was “inactive” each time. For the same molecule, the molecule was called inactive in test [5] and in test [6].
In the case of `N=C(N)SCCc1ccc(CCSC(=N)N)cc1`, the Potency result in test [1], in test [7], in test [2], in test [3], in test [8] and in test [9] was “inactive” each time. Moreover, the Potency entry in test [10] was “inactive”. For the same molecule, the outcome in test [5] and in test [6] was inactive.
Turning to `CCN1/C(=C/C(C)=O)Sc2ccc(OC)cc21`, the Potency result in test [1], in test [7], in test [2], in test [3], in test [8] and in [9] was “inactive” in each case. In addition, the Potency result in test [10] is “inactive”. The molecule was classed as inactive in test [4] and in test [6].
As to `C=C[C@@H]1CN2CC[C@@H]1C[C@H]2[C@H](O)c1ccnc2ccc(OC)cc12`, the Potency entry in [1], in [7] and in [3] was “inactive” throughout. For the same molecule, the molecule was called inactive in test [4], in [5] and in test [6]. Also, the Potency in [9] was 0.0329 µM (active); in test [10], 0.0928 µM (active).
With `Fc1cccc(/C=N/N=C/c2cccc(F)c2)c1`, the Potency result in [1], in test [7], in [2], in test [3] and in test [8] was “inactive” throughout. The molecule was classed as inactive in test [4] and in test [6].
On to `O=C(O)CCCC[C@@H]1CCSS1`, for which the Potency result in test [1], in test [7], in test [2], in [3], in test [9] and in [10] was “inactive” each time. The call in test [5] and in test [6] was inactive.
Turning to `O=C(O)c1cc([N+](=O)[O-])ccc1NCCCc1ccccc1`, the Potency entry in test [1], in test [7], in test [2], in test [3], in test [9] and in [10] was “inactive” in each case. In addition, the molecule was classed as inactive in test [4] and in [6].
In the case of `CN(C)c1nc(N)c(C(=O)N=C(N)N)nc1Cl`, the Potency result in test [1], in [7], in test [2], in test [3] and in test [10] was “inactive” each time. Moreover, the molecule was called inactive in test [4] and in test [6].
On to `Clc1ccc(N2CCN(Cc3c[nH]c4ncccc34)CC2)cc1`, for which the Potency entry in [1], in test [7], in test [2], in test [3], in test [8] and in test [9] was “inactive” throughout. For the same molecule, the Potency entry in test [10] was “inactive”. Further, in test [6], the call was inactive.
Turning to `CC(C)(C)c1ccc(S(=O)(=O)/C=C/C#N)cc1`, the Potency entry in test [1], in test [2] and in test [3] was “inactive” each time. Moreover, the Potency in [7] is 1.12 µM (active). Further, the call in [6] was inactive.
